Screening results from PubChem BioAssay.
Most compounds without a hit are left out; they make up all but 2.9% or so of the library.
FID counter – displaces DNA intercalator in HCV helicase counter-screen | DNA fluorescent intercalator displacement, fluorescence | inhibition, % at 7.9 µM | 290,000 compounds, 0.17% hits | AID 1845; in the data active = inhibition above about 37%;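 note: 0% = vehicle and 100% = reference compound; higher means more ethidium bromide displaced from hairpin DNA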
MEKK2 mut-MEK5 – signal of MEK5 binding to mutant human MEKK2 PB1 domain | bead flow cytometry, Alexa488-MEK5 binding to MEKK2 mutant | percent response, % at 10 µM | 290,000 compounds, 0.35% hits | AID 1530; in the data active = percent response above about 24%, passing the limit was not always enough
MEKK3 PB1 HTS – raises or lowers MEK5 binding to the human MEKK3 PB1 domain; Q99759; bead-based flow cytometry, Alexa488-MEK5 binding to MEKK3; actives lie on both sides; 0 = blocked by unlabeled MEK5, 100 = vehicle; binding response (% of control), % at 10 µM; 290,000 compounds, 1.4% hits; AID 1529;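 active = binding response more than 3 SD above or below the average of its plate-row segment, actives on both sides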;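 note: Alexa488 bead fluorescence after subtracting the streptavidin-only scavenger bead signal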
Target sequence (Q99759 whole entry, looked up, the tested form may be a part): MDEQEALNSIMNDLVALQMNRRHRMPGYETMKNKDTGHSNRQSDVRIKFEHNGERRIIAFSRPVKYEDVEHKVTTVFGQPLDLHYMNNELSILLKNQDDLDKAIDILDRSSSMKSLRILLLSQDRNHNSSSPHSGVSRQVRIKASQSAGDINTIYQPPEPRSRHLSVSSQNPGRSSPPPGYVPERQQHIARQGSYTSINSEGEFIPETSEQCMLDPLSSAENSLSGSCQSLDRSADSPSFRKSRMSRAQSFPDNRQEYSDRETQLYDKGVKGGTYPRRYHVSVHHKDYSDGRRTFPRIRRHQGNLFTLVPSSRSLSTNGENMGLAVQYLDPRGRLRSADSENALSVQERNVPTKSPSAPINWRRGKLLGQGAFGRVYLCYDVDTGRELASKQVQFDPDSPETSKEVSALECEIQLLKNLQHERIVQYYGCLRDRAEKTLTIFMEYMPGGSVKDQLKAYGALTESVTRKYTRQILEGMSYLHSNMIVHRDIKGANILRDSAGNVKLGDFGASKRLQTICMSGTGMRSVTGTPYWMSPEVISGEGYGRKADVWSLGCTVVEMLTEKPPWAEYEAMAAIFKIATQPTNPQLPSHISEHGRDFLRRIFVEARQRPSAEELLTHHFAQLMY
dFosB act – enhances mouse delta FosB homodimer DNA binding | 340,000 compounds, 0.99% hits | purified delta FosB, TAMRA-CDK5 oligo fluorescence polarization; percent of positive-control signal above neutral wells | activation, % at 25 µM | P13346;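 active = mean activation above about 17%, with every replicate also reaching it, limit read from the data, passing the limit was not always enough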
MEKK2 WT-MEK5 – raises or lowers MEK5 binding to wildtype human MEKK2 PB1 domain; bead flow cytometry, Alexa488-MEK5 binding to MEKK2 WT; actives lie on both sides; binding response (% of control), % at 10 µM; 290,000 compounds, 1.1% hits; AID 1531; in the data active = binding response below about 67% or above about 130%
MEKK2wt confirm – raises or lowers MEK5 binding to wildtype human MEKK2, retest. shares compounds with MEKK3 PB1 HTS. bead flow cytometry, Alexa488-MEK5 binding to MEKK2 WT; actives lie on both sides. binding response (% of control), % at 10 µM. 5,900 compounds, 2.4% hits; in the data active = binding response below about 16% or above about 210%; inactive = in between
MEKK2mut-MEK5 – signal of MEK5 binding to mutant human MEKK2, retest; bead flow cytometry, Alexa488-MEK5 binding to MEKK2 mutant; shares compounds with MEKK3 PB1 HTS; percent response, % at 10 µM; 5,900 compounds, 2% hits; AID 1893; in the data active = percent response mostly above about 71%, no sharp cut-off; inactive = mostly below about 38%;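 note: higher means compound restores mutant binding toward wildtype level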
MEKK3-MEK5 inh – confirmation of inhibitors of MEK5 binding to human MEKK3 | shares compounds with MEKK3 PB1 HTS | bead flow cytometry, Alexa488-MEK5 binding to MEKK3; stronger effect = lower value | 5,900 compounds, 1.8% hits | binding response (% of control), % at 10 µM;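 active = binding response below 72% of control, or above a set upper limit, though filed actives all read lower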;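 note: 100% = DMSO only wells and 0% = binding blocked by excess unlabeled MEK5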
Active calls of the source: *; · = not tested or not shown; [ ] = remark or other dose.

SMILES | FID counter | MEKK2 mut-MEK5 | MEKK3 PB1 HTS | dFosB act | MEKK2 WT-MEK5 | MEKK2wt confirm | MEKK2mut-MEK5 | MEKK3-MEK5 inh
COc1cc(/C=N/NC(=O)C[n+]2ccccc2)cc(OC)c1OC(C)=O | -1 | -30 | 73*[inhibitor] | 0 | 60*[inhibitor] | 86 | -11 | 82
O=c1cc(CSc2ccccc2)nc(-c2ccncc2)[nH]1 | -1 | -15 | 46*[inhibitor] | 1 | 61 | 100 | 8 | 100
CCOc1ccc(CC(=N)C2=C(O)CC(C)(C)CC2=O)cc1OCC | -7 | 0 | 108 | -3 | 101 | · | · | ·
O=[N+]([O-])c1ccc(O)c(C=Nc2ccc3nc(-c4ccccc4)[nH]c3c2)c1 | 4 | -3 | 93 | 4 | 93 | · | · | ·
Cc1cc(C)c(NC(=O)C2CCCN2C(=O)NC2CCCCC2)c(C)c1 (configuration not stated) | -12 | 6 | 125* | 8 | 102 | 108 | 3 | 105
COc1cc(OC)cc(C(=O)N=c2sc3ccccc3n2C)c1 | -9 | -12 | 102 | -18 | 92 | · | · | ·
Clc1ccc(/C(Cc2nc3ccccc3[nH]2)=N\Nc2ccccc2)cc1 | 4 | 42 | 110 | 13 | 153* | 138 | 13 | 108
CC(=O)N1CCN(C(=O)CCC(=O)O)CC1 | -1 | -6 | 19*[inhibitor] | -4 | 7.0*[inhibitor] | 105 | 8 | 107
O=C(N/N=C/c1cccnc1)c1ccccc1[N+](=O)[O-] | 2 | -2 | 58*[inhibitor] | 4 | 88 | 99 | -4 | 99
CCOC(=O)N1CCN(c2ncnc3scc(-c4ccc(Cl)cc4)c23)CC1 | -35 | 8 | 109 | -8 | 106 | · | · | ·
COC(=O)CCC(=O)OC1(C)C(=O)C=C2C=C(C3CC3)N(Cc3ccc4c(c3)OCO4)C=C2C1=O (configuration not stated) | · | 3 | 91 | -3 | -7.0*[inhibitor] | 91 | -2 | 93
COc1cc(/C=N/N=C(N)N)ccc1OCc1ccc(Cl)cc1 | 16 | 69* | 122 | 59* | 230* | 180 | 48 | 102
Cc1ccc2sc(C)[n+](CCCS(=O)(=O)[O-])c2c1 | -36 | 5 | 105 | -5 | 108 | · | · | ·
CCOc1ccc(C2=C/C(=C/c3cccnc3)C(=O)O2)cc1 | -22 | -2 | 82*[inhibitor] | 5 | 84 | 37 | -17 | 59*
COCCn1c(N/N=C(C)/C=C/c2ccccc2)nc2c1c(=O)[nH]c(=O)n2C | -8 | -6 | 107 | · | 100 | · | · | ·
NS(=O)(=O)c1ccc(CCNC(=O)CSc2ccc(Cl)cc2Cl)cc1 | -10 | -13 | 40*[inhibitor] | -6 | 43*[inhibitor] | 103 | 8 | 103
Cc1ccc(S(=O)(=O)NC(=O)Nc2nnc(C)s2)cc1 | -2 | -16 | 0.0*[inhibitor] | -5 | 0.0*[inhibitor] | 100 | 5 | 98
Cn1nc(-c2ccc(Cl)cc2)cc1NC(=O)CC(C)(C)CC(=O)O | -29 | 26 | 129* | · | 124 | 96 | -3 | 93
CC(O)C(NC=C1C(=O)OC(C)(C)OC1=O)C(=O)O (configuration not stated) | 2 | 8 | 105 | 4 | 106 | · | · | ·
N/C(COc1cccc(C(F)(F)F)c1)=N\NC(=O)c1cccnc1Oc1ccccc1 | -12 | 2 | 103 | -13 | 105 | · | · | ·
O=C(/C=C/c1cccs1)NC(=S)Nc1ccc(C(=O)O)cc1 | -3 | -2 | 102 | 0 | 97 | · | · | ·
Oc1c(Br)cc(Cl)cc1C=Nc1ccc(N2CCOCC2)cc1 | 5 | -18 | 89 | 5 | 54*[inhibitor] | 83 | -8 | 101
CCN1CCc2c(C#N)c(N3CCCCC3)nc(NCc3ccccc3)c2C1 | 7 | 27 | 105 | -6 | 158* | 141 | 13 | 106
O=C(/C=N/NC(=O)c1ccc(Cl)cc1Cl)c1ccccc1 | -10 | -16 | 91 | -7 | 91 | · | · | ·
Cc1ccc2[nH]c(C(=O)N3CCCCC3)cc2c1 | -15 | 1 | 100 | -9 | 103 | · | · | ·
SMILES | FID counter | MEKK2 mut-MEK5 | MEKK3 PB1 HTS | dFosB act | MEKK2 WT-MEK5 | MEKK2wt confirm | MEKK2mut-MEK5 | MEKK3-MEK5 inh
CCN(CC)CCC(c1ccc(N(C)C)cc1)c1c(OC)cc(OC)c2c(-c3ccccc3)cc(=O)oc12 (configuration not stated) | · | 25* | 111 | 3 | 178* | 144 | 22 | 103
Cc1cc(C)c(NC(=O)C2CCCN2CCOC(=O)c2cccc([N+](=O)[O-])c2)c(C)c1 (configuration not stated) | -16 | 0 | 120 | -11 | 100 | · | · | ·
CCOc1ccc(CCNC(=O)c2cc(=O)[nH]c3ccc(S(=O)(=O)N(CC)CC)cc23)cc1OCC | -27 | -3 | 100 | 2 | 96 | · | · | ·
CC(=O)NS(=O)(=O)c1ccc(NC(=S)NC(=O)COc2ccccc2C)cc1 | 3 | 0 | 139* | -5 | 106 | 92 | -6 | 98
CNC(=S)NNC(=O)COc1ccc(C)c(C)c1 | -9 | -1 | 98 | -3 | 96 | · | · | ·
Cn1c(=O)c2sccc2n2c(CCCC(=O)NCc3cccnc3)nnc12 | -5 | -4 | 98 | -4 | 96 | · | · | ·
COc1ccccc1N1CCN(C2CCCN(C(=O)c3ccsc3)C2)CC1 (configuration not stated) | 2 | 5 | 104 | -4 | 107 | · | · | ·
CC(Cc1c[nH]c2ccccc12)NC(N)=O (configuration not stated) | -1 | 0 | 129* | -4 | 111 | 107 | 13 | 111
Cc1cccc(OC(C)C(=O)Nc2nc(-c3ccncc3)cs2)c1 (configuration not stated) | · | · | · | 1 | · | · | · | ·
CCC1(CC)C(=O)C2=C3C1[C@H](C(=O)OC)CC(C(=O)OC)C[C@H]3[C@H]1C(=O)N(c3ccccc3)C(=O)[C@H]1[C@H]2C (some centres not stated) | · | -9 | 57*[inhibitor] | -2 | 75 | 96 | 6 | 97
CCC(C)NC(=O)C(=O)NCc1ccncc1 (configuration not stated) | -1 | -6 | 81*[inhibitor] | -1 | 86 | 82 | -15 | 93
C/C(=N/NC(=O)c1sc(NS(=O)(=O)c2ccccc2)nc1C)c1ccc(F)cc1 | -7 | 0 | 153* | 4 | 105 | 101 | -1 | 102
